Source: PubChem BioAssay AID493001 (Johns Hopkins Ion Channel Center, 2010)
About 430 (23%) of roughly 1,900 compounds were called active.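 The calls were made as follows: active = duplicate-averaged calcium rise in uninduced cells above buffer wells' mean plus 5 SD; inactive = the rest.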 These entries were drawn from the full list.

assay: direct calcium signal without carbachol stimulation – cell-based, HEK293 M3R, non-induced, no carbachol, second counter-screen, artefact control for RGS4 inhibitor project, confirmation (AID 493001); settings: Fluo-4 calcium, at 10 µM; stronger effect = higher value, normalised: buffer wells 0%, carbachol wells 100%

Question: For Cc1ccc(Sc2cc(N3CCOCC3)nc(-c3ccccc3)n2)cc1, which calcium response (agonist-mode artifact) is on record?
Answer: 17% (active)

Question: With Cc1nc(Nc2ccc(S(=O)(=O)N3CCCC3)cc2)c2nnn(Cc3ccccc3)c2n1 as the compound, how does the calcium response (agonist-mode artifact) read?
Answer: inactive

Question: With COc1ccc(/C=C/C(=O)c2ccc(OC)cc2O)cc1 as the compound, how does the calcium response (agonist-mode artifact) read?
Answer: 11.5% (active)

Question: With Brc1ccc(-c2csc(N/N=C/c3cccnc3)n2)cc1 as the compound, how does the calcium response (agonist-mode artifact) read?
Answer: inactive

Question: For O=C(O)c1ccc2c(=O)n3c(nc2c1)/C(=C/c1ccc(Cl)c([N+](=O)[O-])c1)CC3, which calcium response (agonist-mode artifact) is on record?
Answer: inactive

Question: For O=C(N/N=C/c1ccccc1O)/C(=C/c1ccccc1)CCO, which calcium response (agonist-mode artifact) is on record?
Answer: inactive

Question: For C#CCOc1ccc(/C=C2/C(=O)NN(c3ccccc3)C2=O)cc1OC, which calcium response (agonist-mode artifact) is on record?
Answer: inactive

Question: With Cc1c(NC(=O)c2coc(=O)c(Br)c2)c(=O)n(-c2ccccc2)n1C as the compound, how does the calcium response (agonist-mode artifact) read?
Answer: inactive

Question: For Oc1ccc(-c2[nH]ncc2-c2nc3ccccc3s2)c(O)c1, which calcium response (agonist-mode artifact) is on record?
Answer: inactive

Question: With COc1cc(Br)cc(/C=N/c2ncn[nH]2)c1O as the compound, how does the calcium response (agonist-mode artifact) read?
Answer: inactive

Question: Which calcium response (agonist-mode artifact) does the source give for Nc1ccccc1SC(C[N+](=O)[O-])c1ccccc1 (stereo not drawn) here?
Answer: 26% (active)

Question: For Cc1ccc(C)c(Cn2nnc3c(=O)[nH]c(C(=O)Nc4ccc(F)cc4)nc32)c1, which calcium response (agonist-mode artifact) is on record?
Answer: inactive

Question: For Cc1cc(-c2n[nH]c(=S)n2/N=C/C(Br)=C/c2ccccc2)n[nH]1, which calcium response (agonist-mode artifact) is on record?
Answer: inactive

Question: For Cc1nn(C(C)C(=O)N2CCOCC2)c(=O)c2nn(-c3ccccc3)c(C)c12 (stereo not drawn), which calcium response (agonist-mode artifact) is on record?
Answer: inactive

Question: For CNc1nc(Nc2ccc(C)c(Cl)c2)nc(N)c1[N+](=O)[O-], which calcium response (agonist-mode artifact) is on record?
Answer: inactive

Question: For COc1ccc(NCc2nnc(SCc3ccccc3)n2-c2ccc(OC)cc2)cc1, which calcium response (agonist-mode artifact) is on record?
Answer: inactive

Question: With O=C(CCN1CCc2ccccc2C(O)(c2ccccc2)C1)c1ccc2c(c1)OCCO2 (stereo not drawn) as the compound, how does the calcium response (agonist-mode artifact) read?
Answer: 11.5% (active)

Question: For CCC(c1nnnn1Cc1ccco1)N(Cc1cc2cc(OC)ccc2[nH]c1=O)C1CCCCC1 (stereo not drawn), which calcium response (agonist-mode artifact) is on record?
Answer: inactive

Question: With Cn1c(-c2ccco2)nc2cc3ccccc3cc21 as the compound, how does the calcium response (agonist-mode artifact) read?
Answer: inactive

Question: With COc1ccc2c(c1OC)C(=O)OC2Nc1nc(-c2ccccc2)cs1 (stereo not drawn) as the compound, how does the calcium response (agonist-mode artifact) read?
Answer: inactive

Question: For COc1cc(/C=C2/SC(=S)N(Cc3ccccc3)C2=O)cc(OC)c1O, which calcium response (agonist-mode artifact) is on record?
Answer: 37.5% (active)

Question: Which calcium response (agonist-mode artifact) does the source give for CCc1nnc(NS(=O)(=O)c2ccc(N=Cc3c(C)[nH]n(-c4ccc(C)cc4)c3=O)cc2)s1 here?
Answer: inactive

Question: For C1=C(N2CCOCC2)/C(=C/c2nc3ccccc3[nH]2)CC1, which calcium response (agonist-mode artifact) is on record?
Answer: 185% (active)

Question: With CCOC(=O)[C@@H]1[C@H]2COc3ccc(Br)cc3[C@H]2N2C(=O)N(c3ccc(Cl)cc3)C(=O)[C@@]12C as the compound, how does the calcium response (agonist-mode artifact) read?
Answer: inactive

Question: With C=CCSc1nc2c(c(=O)[nH]1)C(C(C)C)C(C#N)=C(N)O2 (stereo not drawn) as the compound, how does the calcium response (agonist-mode artifact) read?
Answer: inactive

Question: With Nc1cccc(-c2cc(-c3ccccc3)nc(-c3cccc(N)c3)n2)c1 as the compound, how does the calcium response (agonist-mode artifact) read?
Answer: inactive

Question: Which calcium response (agonist-mode artifact) does the source give for C[C@H](NC(=O)c1nc[nH]c1C(=O)NCC(=O)OC(C)(C)C)c1ccccc1 here?
Answer: inactive

Question: Which calcium response (agonist-mode artifact) does the source give for COCCCNC(=S)N(CCN(C)C)Cc1cc2cc3c(cc2[nH]c1=O)OCCO3 here?
Answer: inactive
